Experimental data published in the supplement of paper PMC6555819.

Tests used:
Assay in all cases: PBM binding z-score (relative to random genomic background probes); higher = stronger binding; sequences stand for … in GC…GCGATTGACAGCGTAGAATGAAGG
[1] = test system: FXR:RXRa (NR concentration 270 nM, RXRa partner concentration 90 nM)
Procedure, shortened: (§1)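 Binding buffer was PBS pH 7.4 with 2% milk, 0.02% Triton X-100, 1 mM DTT, 0.2 mg/mL BSA and 0.4 mg/ml salmon testes DNA. In it, ligand-free nuclear receptor dimers were incubated 1 h on custom Agilent 4×180K protein-binding microarrays carrying double-stranded probes. Antibodies against each partner (one per run) detected binding, and z-scores were calculated against random background probes after regression normalization of scanned fluorescence.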

[2] = test system: LXRa:RXRa (NR concentration 270 nM, RXRa partner concentration 90 nM)
Procedure, shortened: as §1

[3] = test system: LXRa homodimer (NR concentration 270 nM)
Procedure, shortened: as §1

[4] = test system: LXRb:RXRa (NR concentration 270 nM, RXRa partner concentration 90 nM)
Procedure, shortened: as §1

[5] = test system: LXRb homodimer (NR concentration 270 nM)
Procedure, shortened: as §1

[6] = test system: PPARa:RXRa (NR concentration 270 nM, RXRa partner concentration 90 nM)
Procedure, shortened: as §1

[7] = test system: PPARg:RXRa (NR concentration 180 nM, RXRa partner concentration 90 nM)
Procedure, shortened: as §1

[8] = test system: PPARg:RXRa 270nM:90nM, anti-RXR (NR concentration 270 nM, RXRa partner concentration 90 nM)
Procedure, shortened: as §1

[9] = test system: PPARg:RXRa 30nM:10nM, anti-RXR (NR concentration 30 nM, RXRa partner concentration 10 nM)
Procedure, shortened: as §1

[10] = test system: PPARg:RXRa 90nM:30nM, anti-RXR (NR concentration 90 nM, RXRa partner concentration 30 nM)
Procedure, shortened: as §1

[11] = test system: PPARg:RXRa DBDmut IVT, anti-RXR (DBD mutation: RXRa K156A/R161A, NR concentration 270 nM, RXRa partner concentration 90 nM)
Procedure, shortened: as §1

[12] = test system: PPARg:RXRa IVT, anti-PPARg (NR concentration 270 nM, RXRa partner concentration 90 nM)
Procedure, shortened: as §1

[13] = test system: PPARg DBDmut:RXRa IVT, anti-PPARg (DBD mutation: PPARg1 K132A/R137A, NR concentration 270 nM, RXRa partner concentration 90 nM)
Procedure, shortened: as §1

[14] = test system: PPARg DBDmut IVT, anti-PPARg (DBD mutation: PPARg1 K132A/R137A, NR concentration 270 nM)
Procedure, shortened: as §1

[15] = test system: PPARg homodimer (NR concentration 180 nM)
Procedure, shortened: as §1

[16] = test system: PXR:RXRa (NR concentration 270 nM, RXRa partner concentration 90 nM)
Procedure, shortened: as §1

[17] = test system: PXR homodimer (NR concentration 270 nM)
Procedure, shortened: as §1

[18] = test system: RARa:RXR (NR concentration 270 nM, RXRa partner concentration 90 nM)
Procedure, shortened: as §1

[19] = test system: RARa homodimer (NR concentration 270 nM)
Procedure, shortened: as §1

[20] = test system: RARb:RXRa (NR concentration 270 nM, RXRa partner concentration 90 nM)
Procedure, shortened: as §1

Row | Sequence | PBM binding z-score [1] | PBM binding z-score [2] | PBM binding z-score [3] | PBM binding z-score [4] | PBM binding z-score [5] | PBM binding z-score [6] | PBM binding z-score [7] | PBM binding z-score [8] | PBM binding z-score [9] | PBM binding z-score [10] | PBM binding z-score [11] | PBM binding z-score [12] | PBM binding z-score [13] | PBM binding z-score [14] | PBM binding z-score [15] | PBM binding z-score [16] | PBM binding z-score [17] | PBM binding z-score [18] | PBM binding z-score [19] | PBM binding z-score [20]
1 | AATACAGGGTCACTAGGCCAGAGGAGGTACGAAT | 5.85 | 4.93 | 0.963 | 3.62 | 1.31 | 5.54 | 8.18 | 6.63 | 3.82 | 5.65 | 3.99 | 5.89 | 1.86 | 1.11 | 2.18 | 2.95 | 0.559 | 4.12 | 0.96 | 4.17
2 | GGAACGAGCGCATTCGAGTTGATAGCATGGCGAT | -1.63 | -0.936 | -0.9 | -1.41 | -1.24 | -1.94 | 0.379 | -1.09 | -0.954 | -1.27 | -0.641 | -0.81 | -0.918 | -0.781 | -1.13 | -0.904 | -0.628 | -1.29 | -0.875 | -1.26
3 | TCTTGTAGATCAGCAGGTTAAGAGAGCTGGCCAA | -0.327 | -0.11 | -0.629 | 0.359 | -0.638 | 0.689 | -0.415 | 1.35 | 2.45 | 1.77 | 1.29 | 0.366 | -0.495 | -0.454 | -0.22 | 0.214 | -0.483 | 0.282 | -0.593 | 0.113
4 | ATATGTAGGTTACATCCGGGTAATTCAGGCTATG | 0.626 | 5.83 | 1.24 | 3 | 0.708 | 3.26 | 5.44 | 4.35 | 1.75 | 3.32 | 7.57 | 7.21 | 4.3 | 3.2 | 1.34 | 0.541 | 0.614 | 1.19 | 0.484 | 1.22
5 | ACAGACAAGTGATGAAGGTAACTCAGGCTATCAT | -0.375 | -0.259 | -0.503 | -0.446 | -0.469 | -0.37 | 0.531 | -0.282 | -0.0857 | -0.2 | -0.565 | -0.0204 | 0.0249 | -0.152 | -0.0362 | -0.39 | -0.0518 | -0.0214 | 0.43 | -0.307
6 | TCTATTAGTTGAAGGGGAACCGACGAGTCCGTTT | 1.21 | 1.19 | 0.437 | 1.19 | 0.829 | 1.23 | 0.0273 | 2.51 | 4.36 | 3.48 | 3 | 0.249 | 1.26 | 0.473 | 1.97 | 1.04 | 1.09 | 0.424 | 1.8 | 0.752
7 | CCTTACGGGTCACTCCAGGTTATACCATCGGAGT | 4.89 | 7.62 | 2.1 | 5.35 | 0.431 | 4.44 | 3.61 | 3.66 | 1.11 | 2.42 | 2.28 | 3.61 | 0.661 | -0.4 | 1.69 | 5 | 0.455 | 3.74 | 0.133 | 3.68
